Experimental data published in publication PMC4336329 (PLoS ONE, 2015).
In all, about 310,000 compounds went through this assay and about 14,000 (4.5%) showed an effect of 50% or more. Effects have a minus sign here. Only a selection was taken, and strong results are over-represented in it overall.

Molecular target: human ether-à-go-go-related gene (hERG) potassium channel (human, UniProt Q12809)
Experiment: primary screen, population patch clamp on CHO cells stably expressing hERG; higher = less effect of the substance
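Note: peak tail current of the secondary pulse compared with the same well before compound.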

Sequence of human ether-à-go-go-related gene (hERG) potassium channel (Q12809 whole entry, looked up): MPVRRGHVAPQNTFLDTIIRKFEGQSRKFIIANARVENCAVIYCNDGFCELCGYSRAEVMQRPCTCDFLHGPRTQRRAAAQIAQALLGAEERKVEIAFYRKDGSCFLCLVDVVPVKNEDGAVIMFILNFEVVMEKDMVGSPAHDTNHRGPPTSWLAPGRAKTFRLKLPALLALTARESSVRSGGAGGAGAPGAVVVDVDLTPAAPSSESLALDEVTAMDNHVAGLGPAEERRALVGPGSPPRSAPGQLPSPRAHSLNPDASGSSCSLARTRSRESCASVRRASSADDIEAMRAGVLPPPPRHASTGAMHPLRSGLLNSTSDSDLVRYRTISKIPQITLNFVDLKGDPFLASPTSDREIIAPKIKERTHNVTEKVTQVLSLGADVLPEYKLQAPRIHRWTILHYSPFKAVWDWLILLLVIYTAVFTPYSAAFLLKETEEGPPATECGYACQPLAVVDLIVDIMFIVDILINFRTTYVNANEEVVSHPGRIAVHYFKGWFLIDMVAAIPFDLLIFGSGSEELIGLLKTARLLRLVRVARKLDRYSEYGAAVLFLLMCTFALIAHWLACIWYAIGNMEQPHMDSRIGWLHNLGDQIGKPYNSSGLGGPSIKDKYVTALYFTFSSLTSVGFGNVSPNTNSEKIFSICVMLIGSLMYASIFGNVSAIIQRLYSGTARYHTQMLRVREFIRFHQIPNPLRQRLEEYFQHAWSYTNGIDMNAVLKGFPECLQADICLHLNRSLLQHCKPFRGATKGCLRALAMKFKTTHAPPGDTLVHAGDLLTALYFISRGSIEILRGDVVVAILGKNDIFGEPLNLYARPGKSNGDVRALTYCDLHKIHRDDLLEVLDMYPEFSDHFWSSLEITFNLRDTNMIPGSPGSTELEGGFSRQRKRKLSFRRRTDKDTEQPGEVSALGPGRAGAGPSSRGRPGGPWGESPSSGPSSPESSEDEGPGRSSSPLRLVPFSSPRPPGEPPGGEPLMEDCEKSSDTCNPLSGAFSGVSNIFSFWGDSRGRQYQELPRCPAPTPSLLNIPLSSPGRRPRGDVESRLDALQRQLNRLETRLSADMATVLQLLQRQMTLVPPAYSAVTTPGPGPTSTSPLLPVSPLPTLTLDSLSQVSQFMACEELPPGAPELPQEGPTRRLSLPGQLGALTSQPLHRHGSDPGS

| Structure (SMILES) | hERG current change (%, negative = inhibition) at 10uM [%] |
| --- | --- |
| S=c1[nH]c2ccc(Cl)cc2s1 | 21.1 |
| Cc1nnc(NC(=O)CN2CCN(Cc3ccccc3Cl)CC2)s1 | 6.08 |
| O=C(Nc1ccc(Cl)cc1)Nc1ccccc1CC[N+](=O)[O-] | 7.79 |
| O=C(C1CCN(c2nnc(-n3cccc3)s2)CC1)N1CCc2ccccc2C1 | -60.3 |
| O=C(/C=C/c1ccccc1[N+](=O)[O-])N1CCCCC1 | -2.55 |
| O=c1c(Cc2ccc(Cl)cc2Cl)c(O)ccn1CC(F)(F)F | 12.7 |
| CC(Oc1ccc(Br)cc1)C(=O)N(C)CC(=O)Nc1ccc(N2CCOCC2)cc1 (stereo not shown) | 2.99 |
| CCN(CC)S(=O)(=O)c1cccc(-c2nnc(SCc3ncc(-c4ccccc4)o3)n2C)c1 | -68.2 |
| O=C1C=C(c2ccc(Cl)cc2)C(=O)N1Nc1ccccc1 | 13.1 |
| O=C(c1cccnc1)N1CCC(Oc2ccc(C(=O)N3CCCC(O)C3)cc2)CC1 (stereo not shown) | -0.912 |
| CCOc1ccccc1CN1CCCC(C(=O)c2ccc(OC)c(OC)c2)C1 (stereo not shown) | -74.2 |
| CC1c2[nH]c3ccccc3c2CCN1S(C)(=O)=O (stereo not shown) | 3.54 |
| COc1ccc(-c2nc(Cn3c(SCc4ccc(C)cc4)nc4ccncc43)c(C)o2)cc1OC | -52 |
| O=C(CCN1CCN(CCO)CC1)Nc1ccc(Br)cc1 | 1.76 |
| CSCC[C@H](NC(=O)c1cccs1)C(=O)N1CCC2(CC1)NCCc1[nH]cnc12 | 10.2 |
| Cc1c(S(=O)(=O)Nc2ccc3c(c2)OCCO3)c(=O)n(C)c(=O)n1C | -10.7 |
| O=S(=O)(c1ccccc1Cl)N1CCCC1c1nc(-c2cccc(Cl)c2)no1 (stereo not shown) | -9.49 |
| O=C(C1CCN(C2CCN(C/C=C/c3ccccc3)CC2)CC1)N1CCOCC1 | -53.4 |
| CCN1CCN(C(CNS(=O)(=O)c2ccccc2)c2ccccc2)CC1 (stereo not shown) | -34.8 |
| CCOC(=O)C1(CCOc2ccccc2)CCN(Cc2ccc(OCCO)cc2)CC1 | -77.9 |

| Structure (SMILES) | hERG current change (%, negative = inhibition) at 10uM [%] |
| --- | --- |
| Brc1ccc2ncnc(NCc3ccccc3)c2c1 | -10.3 |
| O=C(NCCc1nc2ccccc2[nH]1)c1cc([N+](=O)[O-])cc([N+](=O)[O-])c1 | -8.57 |
| Cc1ccc(C(=O)Nc2nc3ccccc3s2)s1 | 8.75 |
| CCC(CC)C(=O)c1c[nH]c(C(=O)NCc2cccnc2)c1 | 18.6 |
| Cn1c(SCC(=O)NCCc2ccccc2)nnc1-c1ccco1 | -4.63 |
| Cc1ccc(S(=O)(=O)c2nc(NN(C)C)sc2Cl)cc1 | -5.48 |
| O=C(COC(=O)c1cc(-c2ccco2)nc2ccccc12)NCc1ccccc1 | -11.3 |
| O=C(CF)NC(Nc1cccc2cccnc12)C(Cl)(Cl)Cl (stereo not shown) | -5.95 |
| CCO[C@H]1OC(C(=O)NCc2ccccc2)=C[C@@H](c2ccccc2)[C@@H]1CCCO | -19.6 |
| CCOC(=O)c1oc2ccccc2c1CN1CCN(C)CC1.Cl | -61.5 |
| Cc1ccc(C(=O)N/C(=C\c2ccco2)C(=O)NCc2cccnc2)cc1 | -65.2 |
| C/C(=C\c1ccccc1F)C1Nc2cccc3cccc(c23)N1 | 13.1 |
| COC(=O)c1ccc2c(=O)n(Cc3ccc4c(c3)OCO4)c(=S)[nH]c2c1 | 16.3 |
| Cc1ccc(CS(=O)Cc2ccc(C(=O)N3CCN(c4ccccc4)CC3)o2)cc1 (stereo not shown) | -14.8 |
| CC(C)[C@@H](N)C(=O)N/N=C/c1ccc2nccnc2c1.Cl | 17.1 |
| Cc1cc(-c2ccccc2)nc(N/N=C/c2ccco2)n1 | -0.804 |
| COc1cccc(O)c1CN1CCC(C(=O)Nc2ccc(Oc3cccnc3)cc2)CC1 | -47.4 |
| CCNC(=S)N1CCN(CCN2C(=O)c3cccc4cccc(c34)C2=O)CC1 | 0.247 |
| CCc1noc(C)c1C(=O)Nc1ccc(Cl)c(S(=O)(=O)N2CCCCC2)c1 | -71.2 |
| O=c1nccc(Nc2ccccc2)[nH]1 | 16.4 |

| Structure (SMILES) | hERG current change (%, negative = inhibition) at 10uM [%] |
| --- | --- |
| CNC(=O)c1[nH]cnc1C(=O)Nc1ccc(OC)cc1 | 20.8 |
| CCOC(=O)c1ccc2c(c1)n(Cc1ccccc1)c(C)[n+]2CC.[O-][Cl+3]([O-])([O-])[O-] | -7.56 |
| CS(=O)(=O)Nc1ccc(C(=O)NCc2ccccn2)cc1 | 0.863 |
| CC(C)N1CCN(Cc2cnc(-c3ccccc3)s2)CC1CCO (stereo not shown) | -9.9 |
| O=C(C1CCCN(S(=O)(=O)c2cccc3nonc23)C1)N1CCC(Cc2ccccc2)CC1 (stereo not shown) | -30.9 |
| CC(=O)N1CCC(O)(c2cccc(C(F)(F)F)c2)CC1 | 12.7 |
| O=C1CCN(S(=O)(=O)c2cc(C(F)(F)F)ccc2Cl)CC1 | -1.34 |
| Cc1cccc(N=C2C(=O)Nc3c(Cl)cccc32)c1 | 18.5 |
| c1nc(N2CCCC2)c2[nH]cnc2n1 | -3.15 |
| CCOc1ccccc1CN1CCC(CO)(CCOc2ccccc2)CC1 | -80.2 |
| CC1C(=O)N2CCCc3cc(S(=O)(=O)N(C)Cc4ccccc4)cc1c32 (stereo not shown) | -14.7 |
| O=C(NC1CCCCCC1)c1ccc(CS(=O)(=O)Cc2ccc(F)cc2)o1 | 3.52 |
| COc1ccc(Oc2coc3cc(OC(=O)N4CCOCC4)ccc3c2=O)cc1 | -25.3 |
| COc1ccc(C(CC(=O)N2CCOCC2)c2c(OC)cc(OC)c3ccc(=O)oc23)cc1 (stereo not shown) | -3.96 |
| O=C(CSc1nnc(-c2cccs2)n1C1CC1)NCC1CCCO1 (stereo not shown) | -0.536 |
| CN(C)c1nc(N)c([N+](=O)[O-])c(N2CCCCCC2)n1 | 2.69 |
| CC(=O)N(Cc1cc2c(C)cc(C)cc2[nH]c1=O)C1CCCCC1 | 8.13 |
| CN(C)CCCNc1c2c(nc3cc(-c4cccc(F)c4)nn13)CCC2 | -69.1 |
